Molecules are shown by their SMILES. ± gives the standard deviation of the averaged measurements.

Our source for the cell number values is the supplement of paper PMC7156485.
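Further: TDF denotes transformed human dermal fibroblasts of mesenchymal origin.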

This experiment deals with HCC1569. Description: cell number relative to DMSO (% of DMSO); higher = more cells (less growth inhibition / toxicity). The following applies: concentration: 10 µM; 24 h. An outline of the steps: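 Cell number or H1.0 nuclear intensity appears as percent of the plate control, based on the median of replicates. Measurements came from HCC1569 and TDF cells exposed in triplicate to compounds at 10 µM for 24 h at 37 °C, then imaged in six fields per well at ×10. Positional effects were smoothed out of HCC1569 values.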
The compound `Clc1ccc(Nc2nnc(Cc3ccncc3)c3ccccc23)cc1` [Vatalanib] displayed a cell number of 103.
The same measure for `C[C@@H](c1nc(-c2ccc(C#N)cc2)cs1)[C@](O)(Cn1cncn1)c1ccc(F)cc1F`: 83.5; for `Cl.NCCCCC(=O)O` [5-Aminovaleric acid hydrochloride]: 102; for `CNC(=O)c1ccccc1Sc1ccc2c(C=Cc3ccccn3)n[nH]c2c1` [Axitinib]: 67.8.
The same measure for `CN1CCCC1c1cccnc1.O=C(O)C(O)C(O)C(=O)O.O=C(O)C(O)C(O)C(=O)O` (single isomer, unassigned; (-)) [(-)-Nicotine hydrogen tartrate salt]: 102.
The same measure for `CCCCCCCCCCCCCC=CC(O)C(CO)NC(=O)CCCCC` (stereo unspecified) [C6 Ceramide]: 100; for `O=C(O)CCCc1c[nH]c2ccccc12` [Indole-3-butyric acid]: 104; for `CC(C[N+](C)(C)C)OC(N)=O.[Cl-]` (stereo unspecified) [Bethanechol chloride]: 91.3.
For `O=C1OC(=CBr)CCC1c1cccc2ccccc12` (stereo unspecified) [Bromoenol lactone], the cell number was determined as 97.3.
The result for `CC(NC(=O)CCc1nc(=O)c2ccccc2[nH]1)c1ccccc1` (stereo unspecified) reads 103; that for `CCCN(CCC)CCc1cccc2c1CC(=O)N2.Cl` [Ropinirole hydrochloride], 101; that for `Cc1[nH]c2ccccc2c1C1=C(NCCc2ccc(F)cc2)C(=O)N(C)C1=O`, 82.4.
The compound `O=C(O)c1cn(C2CC2)c2cc(N3CCNCC3)c(F)cc2c1=O` [Ciprofloxacin] registered a cell number of 105.
`COc1ccc2cc1Oc1ccc(cc1)CC1c3c(cc4c(c3Oc3cc5c(cc3OC)CCN(C)C5C2)OCO4)CCN1C` (stereo unspecified) [Cepharanthine] yielded a cell number of 95.3.
The same measure for `COc1ccc(S(=O)(=O)Nc2nc(-c3cccc([N+](=O)[O-])c3)c(CN3CCCCC3)s2)cc1OC`: 101; for `CCC(C)(C)c1ccc(CC(C)CN2CC(C)OC(C)C2)cc1` (stereo unspecified) [Amorolfine]: 94.1; for `CC(C)(Oc1ccc(CCNC(=O)c2ccc(Cl)cc2)cc1)C(=O)O` [Bezafibrate]: 98.4.
The same measure for `c1ccc2c(Oc3nc(Nc4ccc(N5CCOCC5)cc4)c4ncn(C5CCCCC5)c4n3)cccc2c1`: 84.3.
`COc1ccnc(CS(=O)c2nc3cc(OC(F)F)ccc3[n-]2)c1OC.O.[Na+]` (stereo unspecified): the cell number was found to be 104.
The same measure for `CCOC(=O)[C@H](CCc1ccccc1)N[C@@H](C)C(=O)N1CCC[C@H]1C(=O)O.O=C(O)C=CC(=O)O`: 102.
The same measure for `CCOc1cc2ncc(C#N)c(Nc3ccc(F)c(Cl)c3)c2cc1NC(=O)/C=C/CN(C)C`: 43.6; for `CCC1(C)CC(=O)NC1=O` (stereo unspecified) [Ethosuximide]: 102.
The compound `CCN(CC)CC(=O)Nc1c(C)cccc1C.Cl.O` [Lidocaine.HCl.H2O] displayed a cell number of 99.
The result for `CCN(CC)CC#CCOC(=O)C(O)(c1ccccc1)C1CCCCC1.Cl` (stereo unspecified) [Oxybutynin Chloride] reads 101; that for `CCn1cc(C(=O)O)c(=O)c2cc(F)c(N3CCNC(C)C3)c(F)c21` (stereo unspecified) [Lomefloxacin], 101.
The result for `CC1(COc2ccc(CC3SC(=O)NC3=O)cc2)CCCCC1` (stereo unspecified) [Ciglitazone] reads 99.8; that for `O=S1(=O)CCN(CN2CCS(=O)(=O)NC2)CN1`, 98.4.
The result for `CCCCCC=CCC=CCC=CCCCCCCC(=O)O` [Dihomo-γ-linolenic acid] reads 99.6; that for `CN(C)c1ccccc1CN1CCCN(Cc2ccccc2N(C)C)C1c1ccncc1`, 83.9.
`O=c1[nH]c2ccccc2n1CCCN1CCN(C(c2ccccc2)c2ccccc2)CC1` [Oxatomide]: the cell number stood at 98.3 ± 2.3.
The result for `S=C(NCc1ccc2c(c1)OCO2)N1CCN(c2ncnc3c2oc2ccccc23)CC1` reads 65.5.
The same measure for `CCCCCCCCCCCCCCCCCCCC(=O)O` [Eicosanoic acid]: 99.8.
The same measure for `O=C(O)C=Cc1ccc(Cn2ccnc2)cc1` [Ozagrel]: 100.
In the case of `Cc1cc(C)c(C=C2C(=O)Nc3ccccc32)[nH]1` [VEGF Receptor 2 Kinase Inhibitor III], the cell number was 100.
The result for `O=C(NCCCN1CCOCC1)c1cnn2c(-c3ccccc3)cc(-c3ccccc3)nc12` reads 95.3; that for `C=CC1(C)CC(=O)C2(O)C(C)(O1)C(OC(C)=O)C(O)C1C(C)(C)CCC(O)C12C` (stereo unspecified) [Forskolin], 89.77 ± 0.53.
